Rows were chosen to be rich in hits. Some 10% of all compounds tested hit in one or more screens of this group.
CCT modulator: modulators of cytosolic chaperonin (CCT/TRiC) activity; activity change, % (concentration not given with the values), hits read low; purified chaperonin ATPase assay, HTRF ADP detection, 30 min; 360,000 compounds, 0.3% hits; AID 651819; in the data active = activity change below about -30%
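TRiC at 40 or 20 nM final (batch-dependent) in 30 mM Tris pH 7.4, 100 mM KCl, 5 mM MgCl2, 1 mM DTT, with compound at single 76 uM and 10 uM ATP, 30 min at 37 deg C. ADP detected by HTRF Transcreener, 665/615 ratio.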
G9a block: inhibitors of human histone lysine methyltransferase G9a. Q96KQ7. G9a H3K9 monomethylation, AlphaScreen, 2 h. Potency, µM (series often up to 102 µM), without a hit: at the top dose activity, negative = inhibition, usual class: inhibitors. 350,000 compounds, 8.8% hits; note: potency is the fitted concentration of half-maximal effect; nearly all actives have a fitted effect of over 75% in size
Target sequence (Q96KQ7 913-1193 limits assumed): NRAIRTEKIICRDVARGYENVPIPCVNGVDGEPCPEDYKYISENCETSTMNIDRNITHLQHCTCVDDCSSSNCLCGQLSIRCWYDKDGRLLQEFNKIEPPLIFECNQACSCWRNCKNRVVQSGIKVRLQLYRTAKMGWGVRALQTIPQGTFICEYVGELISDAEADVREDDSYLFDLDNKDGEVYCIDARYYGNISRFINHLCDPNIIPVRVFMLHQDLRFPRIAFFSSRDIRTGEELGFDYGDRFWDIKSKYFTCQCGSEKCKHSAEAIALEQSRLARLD
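AlphaScreen read-out: biotin-H3K9 peptide (500 nM) methylation by 20 nM enzyme with 20 uM SAM, 2 h at room temperature after 15 min compound preincubation; anti-monomethyl H3K9 antibody plus donor/acceptor beads, 10 min dark.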
MmCpn inh: blocks the Methanococcus maripaludis chaperonin Mm-Cpn. purified Mm-Cpn ATPase, ADP Transcreener TR-FRET. Potency, µM (top dose mostly 76.9 µM), inactives show at the highest dose activity, negative = inhibition, usual class: inhibitors. 330,000 compounds, 0.031% hits. AID 504842; note: potency is the fitted concentration of half-maximal effect; nearly all actives have a fitted effect of over 80% in size
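ATPase turnover read by TR-FRET ADP competition (Eu cryptate antibody/ADP-d2, 665/590 nm): 10uM ATP final, 25nM Mm-CPN final, 30 min 37degC after 10-min compound preincubation, pH 7.4 Tris/KCl/MgCl2/DTT buffer.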
VDR inhibitor: vitamin D3 receptor (human) inhibition. VDR-SRC2-3 peptide fluorescence polarization, 2 h. Potency, µM, without a hit: max response, negative = inhibition, actives largely listed as inhibitors. 400,000 compounds, 0.93% hits; note: potency is the fitted concentration of half-maximal effect
Target sequence (P11473 whole entry, looked up): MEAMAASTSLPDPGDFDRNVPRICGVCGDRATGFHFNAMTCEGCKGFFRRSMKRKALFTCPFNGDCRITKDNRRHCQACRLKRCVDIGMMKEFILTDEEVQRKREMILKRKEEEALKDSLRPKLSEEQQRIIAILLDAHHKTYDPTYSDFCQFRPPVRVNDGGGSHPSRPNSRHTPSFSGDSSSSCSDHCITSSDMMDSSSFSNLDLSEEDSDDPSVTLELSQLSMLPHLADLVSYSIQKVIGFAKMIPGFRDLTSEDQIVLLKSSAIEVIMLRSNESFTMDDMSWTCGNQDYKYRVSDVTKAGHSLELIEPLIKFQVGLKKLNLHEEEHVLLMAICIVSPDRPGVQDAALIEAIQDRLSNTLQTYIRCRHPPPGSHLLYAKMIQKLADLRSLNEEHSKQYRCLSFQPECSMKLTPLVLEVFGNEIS
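Compounds are added to VDR with labelled SRC2-3 coactivator peptide and held 2 h at room temperature. Inhibition of the VDR–peptide interaction is then read as a change in fluorescence polarization.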
Sfp inh: Sfp phosphopantetheinyl transferase inhibition; Q9F4F7; 310,000 compounds, 3.5% hits; AID 1490; Potency, µM, inactives show largest response in the series, negative = inhibition, most hits filed as inhibitors; Biochemical Sfp PPTase activity, qHTS;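 note: the enzyme is Sfp with the accession as filed and its product quenches rhodamine fluorescence; potency is the fitted concentration of half-maximal effect; 0% = enzyme reaction without inhibitor and -100% = no enzyme wells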
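With Hepes-Na pH 7.6 buffer containing 10 mM MgCl2, Sfp (15 nM) modified BHQ-2-YbbR (12.5 uM) using rhodamine-CoA (5 uM). Two reads 30 minutes apart at 525/598 nm yielded each well's rate.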
PLK1 PBD inh: inhibitors of human PLK1 polo-box domain binding. P53350. Plk1 PBD binding of FITC phosphopeptide, fluorescence polarization. Potency, µM, for the others: max response, negative = inhibition, hits mostly inhibitors. 360,000 compounds, 2.8% hits. AID 720504; note: potency is the fitted concentration of half-maximal effect; series mostly up to about 57 µM; nearly all actives have a fitted effect of over 65% in size
An asterisk follows results filed as active; ? = inconclusive; / = not tested or not shown; ! = not active in a repeat; [ ] = remark or other dose. Unless noted, calls come from the whole dose curve; as a rule, active = well fitted curve in the direction sought with a large enough effect; inconclusive = small, poorly fitted or top-dose-only effect, or another doubt; inactive = no such curve, though single readings can be large; an effect the other way counts as inactive or inconclusive. Unless noted, % is set by controls: 0 for no effect and ±100 for the full control effect.

SMILES | CCT modulator | G9a block | MmCpn inh | VDR inhibitor | Sfp inh | PLK1 PBD inh
O=c1cc(-c2ccccc2)n2c(SCc3ccc([N+](=O)[O-])cc3)nnc2[nH]1 | / | 2.7%[59 µM] | / | -7.3% | / | /
O=S1(=O)CC(O)C(O)CS1 (stereo unspecified) | -0.5 | / | / | / | / | 10.6µM*
O=C(Nc1ccc(N2CCCC2)cc1)C(Cl)c1ccccc1 (stereo unspecified) | 1.7 | 10µM* | -2.9% | 44.7µM* | 44.7µM* | -29.0%
c1ccc(-c2nc(-c3cccc4ccccc34)c(NC3CCCCC3)o2)cc1 | / | / | / | -23.0% | -20.2% | /
CN1CCN(CC(=O)Nc2nc3ccccc3s2)CC1 | -1.0 | 35.5µM* | -0.8% | -17.8% | -8.0% | -0.4%
COc1ccc(N)c2c1C(=O)c1ccccc1C2=O | -2.6 | 25.1µM* | ? | ? | -6.2% | -0.7%
COc1cc(C2Nc3cc(Cl)c(S(N)(=O)=O)cc3S(=O)(=O)N2)ccc1OCc1ccccc1 (stereo unspecified) | -0.9 | -43.0%[59 µM] | -0.2% | -20.3% | 26.8% | 23.8µM*
CC(C)(C)CC(=O)NCC(c1ccc2c(c1)OCO2)N1CCOCC1 (stereo unspecified) | / | 25.0%[59 µM] | / | 4.0% | / | /
Cc1ccccc1-c1nc(SCC(=O)NCc2ccco2)c2c(=O)n(C)c(=O)n(C)c2n1 | / | 5.3%[59 µM] | / | -5.7% | / | /
CCOC(=O)c1ccc(NC(=O)C2CCCN(c3ncnc4onc(C)c34)C2)cc1 (stereo unspecified) | / | 2.0%[59 µM] | / | 3.1% | / | /
COc1ccc(OCc2nc3ccccc3n2C(C)c2ccccc2)cc1 (stereo unspecified) | / | ? | / | -21.9% | / | /
O=C(Nc1ccc(Nc2ccccc2)cc1)Nc1ccccc1Cl | -1.0 | 7.94µM* | -0.2% | 11.6% | 10.9% | -7.1%
CN(CC(=O)Nc1ccc(F)c(F)c1F)C(=O)C1CCCN1C(=O)c1cccs1 (stereo unspecified) | -0.6 | / | / | / | / | -5.9%
COC(=O)CSc1nnc(C2COc3ccccc3O2)n1-c1ccccc1 (stereo unspecified) | 0.1 | -26.9%[12.7 µM] | 0.5% | 7.6% | 11.7% | -1.7%
N#CCCCS(=O)(=O)c1ccccc1 | / | / | / | 2.8% | 23.0% | /
Cc1ccccc1CN1CCCN(CC(=O)Nc2ccc3c(c2)OCCO3)S1(=O)=O | / | 5.2%[59 µM] | / | 2.3% | / | /
c1ccc2c(N3CCCCC3)nc(N3CCCC3)nc2c1 | 0.7 | -6.3%[12.7 µM] | 1.2% | 1.3% | -3.8% | 1.7%
CCCC(c1nnnn1Cc1cccs1)N1CCN(C)CC1 (stereo unspecified) | 0.6 | / | -1.5% | 1.0% | -9.9% | ?
CCOC(=O)CCc1c(C)nc2cc(-c3cc(OC)cc(OC)c3)[nH]n2c1=O | / | 8.5%[59 µM] | / | -23.5% | / | /
CC(=O)OC1C(=O)[C@@]2(C)C(O)CC3OC[C@]3(OC(C)=O)C2C(OC(=O)c2ccccc2)[C@]2(O)CC(OC(=O)C(O)C(NC(=O)c3ccccc3)c3ccccc3)C(C)=C1C2(C)C (stereo partly specified) | / | -10.1%[2.33 µM] | / | 9.6% | -43.5% | /
Cc1cc2cc(CN(Cc3ccco3)C(=O)C3CCCCC3)c(=O)[nH]c2cc1C | -0.6 | ? | -2.7% | -2.9% | 16.6% | -10.0%
O=S(=O)(NNc1ccc(F)cc1F)c1cccc(Cl)c1 | 0.2 | 1.26µM* | 1.4% | -26.8% | ? | ?
O=C(CCN1C(=O)COc2ccccc21)NCCN1CCc2ccccc2C1 | -2.6 | -9.8%[59 µM] | -1.6% | 1.7% | -5.0% | 0.3%
CC1(C)CC(=O)C(CC(=O)Nc2ccc(S(N)(=O)=O)cc2)=C(O)C1 | -1.5 | -19.6%[59 µM] | 1.8% | 4.3% | -1.3% | -7.2%
CC(=O)Nc1csc2ccccc12 | 1.5 | / | -0.3% | -2.9% | 15.3% | -18.5%
SMILES | CCT modulator | G9a block | MmCpn inh | VDR inhibitor | Sfp inh | PLK1 PBD inh
O=C(OCc1cc2ccccc2[nH]c1=O)c1cccs1 | 0.8 | 20µM* | -2.1% | 0.7% | 7.5% | -0.3%
Cc1ccc(-n2sc3cc(F)ccc3c2=O)c(C)c1 | -23.1 | / | / | / | / | 2.99µM*
CCOC(=O)C1CCN(Cc2c(O)c3ccccc3oc2=O)CC1 | 0.9 | -5.5% | 1.5% | -9.7% | 17.1% | -14.9%
CCCc1cc(C(=O)NNC(=S)NC(C)c2ccccc2)cs1 (stereo unspecified) | -0.4 | 50.1µM* | 1.9% | 12.1% | 10.4% | -27.5%
Cc1cccc(NS(=O)(=O)c2nnc(NC(=O)C3CCCCC3)s2)c1 | -1.9 | 8.91µM*! | ? | -7.7% | 14.3% | -5.7%
CC(/C=C1\SC(=S)N(C(C(=O)O)C(C)C)C1=O)=C\c1ccccc1 (stereo unspecified) | 1.6 | / | -10.7% | ? | ? | 23.8µM*
S=c1[nH]nc(-c2cc(-c3ccccc3)n[nH]2)n1/N=C/C=C/c1ccccc1 | 0.6 | 8.91µM* | -1.3% | -11.4% | -2.1% | -3.8%
COc1ccc(-c2csc(Nc3cccnc3)n2)cc1OC | 0.2 | 50.1µM* | 1.3% | 16.4% | 3.5% | -14.8%
CC(=O)Nc1ccc(N2C(=O)c3cccc4c(O)ccc(c34)C2=O)cc1 | -0.1 | ? | ? | -11.1% | -11.5% | 4.74µM*
O=C(CSc1nnnn1-c1ccccc1)N1CCCc2ccccc21 | -0.6 | 9.8% | -0.9% | 8.4% | 7.3% | 1.7%
COC(=O)c1c(C)sc(-c2c(-c3ccc4c(c3)OCCO4)[nH]c3c2c(=O)[nH]c(=O)n3C)c1O | / | -5.4%[59 µM] | / | 1.5% | / | /
C[C@@H](C(=O)Nc1ccc2ccccc2c1)[C@@H]1C[C@@]1(C)[C@@H](NC(=O)c1cnccn1)c1ccccc1 | -2.8 | 50.1µM* | -2.3% | -5.8% | 6.6% | ?
NN(Cc1ccccc1)C(=S)Nc1ccc(Cl)c(Cl)c1 | 0.5 | 79.4% | -4.5% | 29.6% | 12.7% | 3.5%
CCCN(C(=O)c1c(C)oc2ncnc(N3CCOCC3)c12)c1ccc(Cl)c(Cl)c1 | / | 2.7%[59 µM] | / | -23.0% | / | /
CC(/C=C1\SC(=S)N(c2ccc(C(=O)O)cc2)C1=O)=C\c1ccccc1 | -0.6 | 31.6µM* | -0.9% | 89.1µM* | -12.5% | 23.8µM*
CCCNC(=S)N1CCN(Cc2ccc3c(c2)OCO3)CC1 | 0.0 | 20µM* | -1.3% | 18.2% | -10.1% | -6.7%
CCCN1CCCc2cc(CN(CCCN3CCOCC3)C(=O)Nc3ccc(OCC)cc3)ccc21 | -1.3 | 12.6µM* | -15.3% | 11.8% | ? | -4.8%
Cc1ccc(-n2c(-c3ccco3)n[nH]c2=S)cc1 | 0.9 | / | -17.8% | -14.9% | 79.4µM* | -6.5%
O=C(NCc1cccnc1)C1CC(c2ccccc2Cl)=NO1 (stereo unspecified) | 0.2 | 20.7% | -0.9% | -7.4% | 11.5% | 26.7µM*
